Data taken from PubChem BioAssay (NCI).
The panel holds about 83,000 compounds, 20% with a hit somewhere; the sample as a whole holds those more often.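 How to read the values: 0–100, growth inhibition (40 = 60% inhibited); 0, no net growth; -100 to 0, cell death (-40 = 40% of starting cells died; -100 = all dead).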 Unmarked numbers belong to inactive results. Calls of active or inactive are those of the source. How the source made its calls: active means growth percent below 10; inactive means the rest.

Key:
Test in all cases: NCI-60 one-dose screen, 48 h (100 = growth as untreated, 0 = no growth, -100 = all killed)
Settings in all cases: 10 µM unless noted
[1] = tested on: HCT-15 colon
[2] = tested on: HT29 colon
[3] = tested on: SNB-75 CNS
[4] = tested on: SNB-19 CNS
[5] = tested on: U251 CNS
[6] = tested on: PC-3 prostate
[7] = tested on: SK-MEL-5 melanoma
[8] = tested on: UACC-62 melanoma
[9] = tested on: LOX IMVI melanoma
[10] = tested on: SK-MEL-28 melanoma
[11] = tested on: EKVX NSCLC
[12] = tested on: SN12C renal
[13] = tested on: UO-31 renal
[14] = tested on: TK-10 renal
[15] = tested on: ACHN renal
[16] = tested on: CAKI-1 renal
[17] = tested on: A498 renal
[18] = tested on: CCRF-CEM leukemia
[19] = tested on: MOLT-4 leukemia
[20] = tested on: SK-MEL-2 melanoma

SMILES	growth [1]	growth [2]	growth [3]	growth [4]	growth [5]	growth [6]	growth [7]	growth [8]	growth [9]	growth [10]	growth [11]	growth [12]	growth [13]	growth [14]	growth [15]	growth [16]	growth [17]	growth [18]	growth [19]	growth [20]
NC(=O)Nc1ccc2ncnc(Nc3cccc(O)c3)c2c1	108%	106%	102%	93.1%	87.9%	102%	101%	105%	101%	114%	82.6%	94.9%	80.1%	103%	103%	84.8%	77.4%	108%	98.8%	–
CCCCCCCCCCC(C(O)c1ccccc1)N1CCCCC1 (stereo not given)	16.8%	-10.5% (active)	63.1%	43.7%	28%	25.7%	-94.3% (active)	-9.77% (active)	-30.5% (active)	-15.9% (active)	33.5%	43.2%	-1.17% (active)	76.8%	42.1%	-21.1% (active)	75.1%	0.764% (active)	6.36% (active)	–
O=C1OCC2=C1C(c1ccc(Cl)c(Cl)c1)c1cc3c(cc1N2CCO)CCC3 (stereo not given)	13.4%	3.94% (active)	18%	32.5%	16%	25.5%	30%	13.7%	32.8%	47.3%	40.2%	31.4%	26.3%	50.7%	32.8%	35.7%	-0.897% (active)	10.6%	18.9%	–
CCOc1cccc(/C=N/NC(=O)c2ccc(Nc3ccnc(C(F)(F)F)c3)cc2)c1O	19.1%	49.3%	20.6%	20%	15.9%	50.8%	-54.3% (active)	-6.19% (active)	2.5% (active)	19.2%	15.2%	40.7%	-11% (active)	28.4%	3.84% (active)	13.8%	-2.13% (active)	-30.8% (active)	31.2%	–
ClCc1cccc(CSc2ncnc3c2ncn3Cc2cccc(CCl)c2)c1	20.7%	13.2%	-13.8% (active)	45.6%	-69.8% (active)	49.8%	20.2%	6.23% (active)	-8.54% (active)	27.4%	92.9%	2.77% (active)	40.6%	48.4%	70.1%	96.4%	76.2%	3.41% (active)	5.6% (active)	–
CSC(=S)N/N=C(\C)c1ccccn1	34.7%	25.9%	35.5%	24.6%	13.9%	27%	-47.7% (active)	-22.3% (active)	12.7%	42.4%	4.31% (active)	24.2%	-0.858% (active)	41.7%	14.8%	-9.67% (active)	-3.97% (active)	7.65% (active)	0.153% (active)	–
Cc1cccc(C(=O)O)n1	99.4%	112%	103%	97.6%	105%	117%	98.3%	101%	101%	123%	93.9%	102%	72.3%	109%	102%	69.8%	116%	146%	94.2%	–
Nc1cc2nc3ccccc3oc-2cc1=O	18.2%	38.8%	-86% (active)	80.8%	35.6%	27.8%	-97.9% (active)	-75.2% (active)	-11.4% (active)	-56.2% (active)	61%	-48.8% (active)	-40.2% (active)	173%	53.3%	–	-7.02% (active)	94%	–	–
CC(C)N1CCN(c2ccncc2S(=O)(=O)N2CCN(C)CC2)CC1	97.6%	102%	80.6%	98.7%	98.8%	114%	100%	108%	97.4%	114%	–	98.4%	–	101%	101%	98.5%	107%	98.4%	104%	107%
Cc1nc2c(-c3cnc(N)nc3)nc(N3CCOCC3)nc2n1C(C)C	10.7%	3.37% (active)	-38.8% (active)	10.6%	4.62% (active)	14.4%	-21.2% (active)	-39.9% (active)	-1.69% (active)	-10.1% (active)	9.04% (active)	12.8%	-12.1% (active)	-33% (active)	2.76% (active)	0.604% (active)	-39.2% (active)	–	6.75% (active)	–
CCc1ccc2c(c1)N(CCO)C1=C(C(=O)OC1)C2c1cccc(Cl)c1 (stereo not given)	15.9%	4.49% (active)	18.9%	36.4%	18.1%	28.8%	32.1%	21.8%	44.3%	50.3%	43%	38.7%	34.9%	49.9%	42%	27.6%	-1.08% (active)	10.5%	17.6%	–
Nc1nc(N)c2cc(CNc3ccc(Cl)c(Cl)c3)ccc2n1	9.76% (active)	-75.2% (active)	40.1%	31.5%	-78.1% (active)	22.5%	15.4%	21%	-54.8% (active)	60.1%	31.4%	27.4%	0.0737% (active)	31.5%	22.5%	14.8%	43.1%	2.81% (active)	-44.2% (active)	–
COc1cc(/C=C/c2ccc3c(Br)cc(Br)c(O)c3n2)ccc1O	27.6%	36.7%	36.5%	23.4%	16.4%	12.9%	27.5%	10%	29.5%	23.3%	23.1%	52.8%	0.12% (active)	30.3%	22%	–	-4.9% (active)	-24.5% (active)	–	–
C/C(=N\NC(=S)Nc1ccccc1)c1ccccn1	28.1%	34.4%	79.9%	43.5%	32.1%	31.6%	16.5%	16.4%	37.3%	59.8%	12.9%	39.2%	-1.12% (active)	50.9%	17.7%	6.16% (active)	29.1%	16.7%	8.83% (active)	–
COc1ccc(-c2nc(-c3cc(OC)cc(OC)c3)[nH]c2-c2ccc(OC)cc2)cc1	45.3%	17.3%	86.1%	61.2%	45.6%	27.5%	14.9%	37%	61.3%	67.4%	–	70.6%	–	62.2%	–	44.5%	66%	11.1%	14.2%	29.4%
Cc1ccc(CSCc2ccc(C(=O)NC3CC3)o2)cc1	37.7%	27.9%	86%	98.8%	56.4%	74.2%	57.3%	50.5%	58.2%	100%	–	83.2%	–	90.6%	63.1%	64.5%	53.3%	62.1%	62.6%	75.6%
